# From PubChem BioAssay (NCATS)
# Where “and” joins values, the source holds several entries; their conditions need not be identical. Identical values can stand only once. Inconclusive results are not listed. Calls of active or inactive are those of the source. Calls come from the whole dose curve.
# Biological target: Nucleoprotein (Lymphocytic choriomeningitis virus (strain Armstrong)) (UniProt P09992)
# Assay: qHTS for Inhibitors of the Functional Ribonucleoprotein Complex (vRNP) of Lymphocytic Choriomeningitis Arenaviruses (LCMV): LCMV Primary Screen - GLuc reporter signal (AID 1347086); note: nearly all actives have a fitted effect of over 70% in size; for activity change, negative = inhibition: % is set by controls: 0 for no effect and ±100 for the full control effect
# Conditions: LCMV minigenome vRNP cell assay, Gaussia luciferase reporter; series mostly up to 57.5 µM; activity change, negative = inhibition: at the top concentration
# Potency is the fitted concentration of half-maximal effect.
# Chain of Nucleoprotein (Lymphocytic choriomeningitis virus (strain Armstrong)) (P09992 whole entry, looked up): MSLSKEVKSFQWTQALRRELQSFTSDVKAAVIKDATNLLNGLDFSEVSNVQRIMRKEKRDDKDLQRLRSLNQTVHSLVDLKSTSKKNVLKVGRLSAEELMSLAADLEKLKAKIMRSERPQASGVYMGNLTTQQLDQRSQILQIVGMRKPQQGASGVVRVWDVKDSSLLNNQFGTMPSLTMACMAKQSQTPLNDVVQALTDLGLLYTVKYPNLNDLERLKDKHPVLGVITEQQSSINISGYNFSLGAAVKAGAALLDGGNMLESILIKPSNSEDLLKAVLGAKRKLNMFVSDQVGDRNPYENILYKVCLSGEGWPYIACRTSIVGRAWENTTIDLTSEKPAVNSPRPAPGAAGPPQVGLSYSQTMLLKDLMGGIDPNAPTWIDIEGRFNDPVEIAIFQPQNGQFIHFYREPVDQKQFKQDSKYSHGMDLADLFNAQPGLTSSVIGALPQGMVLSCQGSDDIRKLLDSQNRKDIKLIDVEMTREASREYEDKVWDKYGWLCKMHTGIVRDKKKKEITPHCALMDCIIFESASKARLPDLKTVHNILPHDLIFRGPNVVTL
SMILES,Potency,"activity change, negative = inhibition"
NS(=O)(=O)c1ccc(NC2=CC(=O)c3ccccc3C2=O)cc1,12.2 µM (active),–
COc1c(O)c(=O)n2c3ccccc3c3ccnc1c32,–,-36.4% (inactive)
Cc1ccc(O)c(N=Nc2ccccc2)n1,–,-26.4% (inactive)
C[C@@]12C=Cc3occc3[C@H]1CC[C@@]13C[C@@H](CC[C@H]12)[C@@](O)(CO)C3,–,10.7% (inactive)
CC1(C)CC(=O)c2c(C(F)(F)F)nn(-c3ccc(C(N)=O)c(NC4CCC(OC(=O)CN)CC4)c3)c2C1 (stereo unspecified),0.611 µM (active),–
COc1ccc(CCOC2OC(CO)C(OC(=O)/C=C/c3ccc(O)c(OC)c3)C(O[C@H]3O[C@@H](C)[C@H](O)[C@@H](O)[C@H]3O)C2O)cc1O (stereo partly specified),–,12.6% (inactive)
CCOc1cc2c(c(F)c1OCC)C(=N)N(CC(=O)c1cc(N3CCOCC3)c(OC)c(C(C)(C)C)c1)C2,9.68 µM (active),–
CC(C)(C)c1nc2c3cc[nH]c(=O)c3c3cc(F)ccc3c2[nH]1,–,-1.83% (inactive)
COc1ccc(C(=O)/C=C/c2ccc(OC)cc2OC)c(O)c1,–,-18.1% (inactive)
COC1CC2C=C(C)C=CC=CC(=O)NC(c3ccccc3)CC=CCCC(O)CC(=O)C2=C1O (stereo unspecified),–,-108% (inactive)
CC(=O)OC[C@@H]1O[C@@H](n2ccc(=O)[nH]c2=O)[C@H](OC(C)=O)[C@H]1OC(C)=O,7.69 µM (active),–
NC(=O)c1nnn(Cc2cc(Cl)c(C(=O)c3ccc(Cl)cc3)c(Cl)c2)c1N,–,-27.1% (inactive)
Cc1cccc(O)c1C,–,14.2% (inactive)
CCCC(=O)OCCC(C)C,–,9.29% [at 115 µM] (inactive)

# System: not listed separately
# Assay: Cytotoxicity counterscreen for inhibitors of SARS-CoV-2 cell entry (AID 1645845); note: nearly all actives have a fitted effect of over 50% in size; for activity change, negative = cytotoxicity: % is set by controls: 0 for no effect and ±100 for the full control effect
# Conditions: cell viability (SARS-CoV-2 entry assay cells); series mostly up to 57.1 µM; activity change, negative = cytotoxicity: at the top concentration; outcome: at the top concentration
# In short: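 ATP-content luminescence (ATPLite 1step, 15 min RT) read after 48 h compound exposure of Expi293F cells stably expressing human ACE2; normalized to cells-only wells and media-only wells.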
SMILES,"activity change, negative = cytotoxicity",Potency,outcome
CN(C)c1ccc2cc(C(=O)N[C@@H](CCCN=C(N)CCl)C(=O)NCc3ccccc3)ccc2c1,4.71% (inactive),–,–
CCCCCCCCc1ccc(CCC(N)(CO)CO)cc1,–,7.08 µM (active) and 25.1 µM (active),–
CCC[C@H](N[C@@H](C)C(=O)N1[C@@H]2CCCC[C@H]2C[C@H]1C(=O)O)C(=O)OCC,–,–,inactive
NS(=O)(=O)c1ccc(NC2=CC(=O)c3ccccc3C2=O)cc1,-26.5% (inactive),–,–
C=CC(=O)N1CCC[C@@H](n2nc(-c3ccc(Oc4ccccc4)cc3)c3c(N)ncnc32)C1,-3.74% (inactive),–,–
CC1(C)CNc2cc(NC(=O)c3cccnc3NCc3ccncc3)ccc21,-5.5% (inactive),–,–
CC(C)(C)c1nc2c3cc[nH]c(=O)c3c3cc(F)ccc3c2[nH]1,–,–,inactive
CC(=O)OC[C@@H]1O[C@@H](n2ccc(=O)[nH]c2=O)[C@H](OC(C)=O)[C@H]1OC(C)=O,–,–,inactive
C[C@@]1(c2cc(-c3cncnc3)c(F)cc2F)CCSC(N)=N1,–,–,inactive

# System: not listed separately
# Assay: Primary qHTS to identify inhibitors of SARS-CoV-2 cell entry (AID 1645846); note: nearly all actives have a fitted effect of over 45% in size
# Conditions: SARS-CoV-2 pseudovirus cell entry assay, luminescence; activity change, negative = inhibition: at 57.1 µM (top of the series) unless noted; series mostly up to 57.1 µM; outcome: at the top concentration
# In short: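 Luminescence readout (Bright-Glo luciferase) 48 h after pseudoparticle addition. HEK293-ACE2 cells, 1500/well; compound pre-incubation 1 h; Normalized to spike PP and bald PP.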
SMILES,"activity change, negative = inhibition",outcome,Potency
CN(C)c1ccc2cc(C(=O)N[C@@H](CCCN=C(N)CCl)C(=O)NCc3ccccc3)ccc2c1,-26.4%,–,–
O=C1NC(=O)/C(=C/c2ccc3nccnc3c2)S1,–,inactive,–
CO[C@@H]1[C@@H](OC2OC(C)C(OC3CC(C)(O)C(OC(=O)CC(C)C)C(C)O3)C(N(C)C)C2O)[C@@H](CC=O)C[C@@H](C)C(=O)/C=C\C2O[C@H]2C[C@@H](C)OC(=O)C[C@H]1OC(C)=O (stereo partly specified),–,–,28.2 µM (active)
CCCCCCCCc1ccc(CCC(N)(CO)CO)cc1,–,–,8.91 µM (active)
CCC[C@H](N[C@@H](C)C(=O)N1[C@@H]2CCCC[C@H]2C[C@H]1C(=O)O)C(=O)OCC,1.44%,–,–
NS(=O)(=O)c1ccc(NC2=CC(=O)c3ccccc3C2=O)cc1,–,inactive,–
CC1(C)CC(=O)c2c(C(F)(F)F)nn(-c3ccc(C(N)=O)c(NC4CCC(OC(=O)CN)CC4)c3)c2C1 (stereo unspecified),-89%,–,–
C=CC(=O)N1CCC[C@@H](n2nc(-c3ccc(Oc4ccccc4)cc3)c3c(N)ncnc32)C1,–,inactive,–
COc1cc2c(NC3CCN(C(C)C)CC3)nc(C3CCCCC3)nc2cc1OCCCN1CCCC1,–,–,8.91 µM (active)
CCOc1cc2c(c(F)c1OCC)C(=N)N(CC(=O)c1cc(N3CCOCC3)c(OC)c(C(C)(C)C)c1)C2,–,–,35.5 µM (active)
CC1(C)CNc2cc(NC(=O)c3cccnc3NCc3ccncc3)ccc21,–,inactive,–
CC(=O)OC[C@@H]1O[C@@H](n2ccc(=O)[nH]c2=O)[C@H](OC(C)=O)[C@H]1OC(C)=O,-39.7%,–,–
C[C@@]1(c2cc(-c3cncnc3)c(F)cc2F)CCSC(N)=N1,-2.33%,–,–
